Results: PubChem BioAssay (NCI)
The panel holds about 83,000 compounds, 20% with a hit somewhere; the sample as a whole holds those more often.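 Percent growth is the endpoint: 0 to 100 indicates growth inhibition (40 means 60% inhibition), 0 means no net growth, and negative values indicate cell death.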 Active and inactive are the calls of the source. How the source made its calls: active means growth percent below 10; inactive means the rest.

Legend:
Test in all cases: NCI-60 one-dose screen, 48 h (100 = growth as untreated, 0 = no growth, -100 = all killed)
Details in all cases: 10 µM unless noted
HCT-15 colon = system: HCT-15 colon
HT29 colon = system: HT29 colon
SNB-75 CNS = system: SNB-75 CNS
SNB-19 CNS = system: SNB-19 CNS
U251 CNS = system: U251 CNS
PC-3 prostate = system: PC-3 prostate
SK-MEL-5 melanoma = system: SK-MEL-5 melanoma
UACC-62 melanoma = system: UACC-62 melanoma
LOX IMVI melanoma = system: LOX IMVI melanoma
SK-MEL-28 melanoma = system: SK-MEL-28 melanoma

Measured: growth

N#Cc1c(-c2ccccc2)cc(-c2ccccc2)n(CCCCC(=O)NO)c1=O
active: SNB-75 CNS -8.42% | SK-MEL-5 melanoma -53% | UACC-62 melanoma 2.89% | LOX IMVI melanoma -54.9%
inactive: HCT-15 colon 13.8% | HT29 colon 19.1% | SNB-19 CNS 43.3% | U251 CNS 29.1% | PC-3 prostate 32.9% | SK-MEL-28 melanoma 17.6%

Cc1cccc(-c2nc(C(C)C)sc2-c2ccnc(NCCCNS(=O)(=O)c3ccc(Cl)cc3)c2)c1
inactive: HCT-15 colon 36.5% | HT29 colon 16.9% | SNB-75 CNS 97.5% | SNB-19 CNS 89.6% | U251 CNS 73% | PC-3 prostate 50% | SK-MEL-5 melanoma 87.6% | UACC-62 melanoma 96.4% | LOX IMVI melanoma 75% | SK-MEL-28 melanoma 90.6%

C=C1C(=O)O[C@H]2[C@H]1CC/C(CNC(=O)Cc1c[nH]c3ccccc13)=C\CC[C@@]1(C)O[C@@H]21
inactive: HCT-15 colon 15.6% | SNB-75 CNS 73.9% | SNB-19 CNS 57.5% | U251 CNS 43.9% | PC-3 prostate 49.9% | SK-MEL-5 melanoma 42.1%
active: HT29 colon 1.86% | UACC-62 melanoma -23.5% | LOX IMVI melanoma -75.3% | SK-MEL-28 melanoma -29.9%

N#Cc1c(-c2cccc(Cl)c2)cc(-c2cccnc2)[nH]c1=O
inactive: HCT-15 colon 44.8% | HT29 colon 115% | SNB-75 CNS 61.1% | SNB-19 CNS 67.9% | U251 CNS 71.8% | PC-3 prostate 87.3% | SK-MEL-5 melanoma 67.1% | UACC-62 melanoma 36.6% | LOX IMVI melanoma 81.2% | SK-MEL-28 melanoma 64.4%

CNCCCNc1nc2ccccc2c2c(=O)c3cc(Cl)ccc3sc12
inactive: SNB-75 CNS 61% | SNB-19 CNS 55.7% | PC-3 prostate 32.8% | SK-MEL-5 melanoma 71.4% | UACC-62 melanoma 10.9% | SK-MEL-28 melanoma 50.8%
active: HCT-15 colon -19.5% | HT29 colon -92.4% | U251 CNS -87.2% | LOX IMVI melanoma -90.3%

Clc1ccc(-c2nc(C(Cl)Cl)nc3cc(-c4ccccc4)nn23)cc1
inactive: SNB-19 CNS 25.2% | PC-3 prostate 41.2% | SK-MEL-5 melanoma 82.2% | UACC-62 melanoma 79.8% | LOX IMVI melanoma 78.5% | SK-MEL-28 melanoma 47.9%
active: HCT-15 colon 8.19% | HT29 colon 5.93% | SNB-75 CNS -13.1% | U251 CNS 7%

O=S(=O)(N=C1C(Cl)=C(Cl)C(=NS(=O)(=O)c2ccccc2)C(Cl)=C1Cl)c1ccccc1
inactive: HT29 colon 14% | SNB-75 CNS 132% | SNB-19 CNS 95.9% | U251 CNS 59.8% | PC-3 prostate 121% | SK-MEL-5 melanoma 87% | UACC-62 melanoma 67.1% | LOX IMVI melanoma 54.6% | SK-MEL-28 melanoma 89.5%
active: HCT-15 colon 7.28%

COc1ccc(N=C2NN=C(c3c[nH]c4ccccc34)CS2)cc1OC
inactive: HCT-15 colon 43.3% | HT29 colon 25.3% | SNB-75 CNS 42.2% | SNB-19 CNS 51.8% | U251 CNS 44.8% | SK-MEL-5 melanoma 51.9% | UACC-62 melanoma 35.6% | LOX IMVI melanoma 45.1% | SK-MEL-28 melanoma 63.7%
active: PC-3 prostate -41.3%

CCN(CC)CCOc1ccc(C(=O)/C=C\c2ccc(Cl)cc2Cl)cc1
inactive: SNB-75 CNS 82.9% | SNB-19 CNS 56.7% | U251 CNS 24.9% | PC-3 prostate 23.3% | SK-MEL-28 melanoma 32.5%
active: HCT-15 colon 2.05% | HT29 colon -19.6% | SK-MEL-5 melanoma 6.5% | UACC-62 melanoma -34.5% | LOX IMVI melanoma -77.3%

Cc1oc(-c2ccc(Cl)cc2)nc1C1=NN(C(=O)c2ccncc2)C(c2ccccc2)C1 (stereo not given)
inactive: HCT-15 colon 91.3% | HT29 colon 96.6% | SNB-75 CNS 92.8% | SNB-19 CNS 80.3% | U251 CNS 92.8% | PC-3 prostate 83.7% | SK-MEL-5 melanoma 97.3% | UACC-62 melanoma 72.9% | LOX IMVI melanoma 92.7% | SK-MEL-28 melanoma 89.7%

CCN(CCNc1ccc(C)c2sc3cc(Cl)ccc3c(=O)c12)CC(C)(C)O
inactive: HCT-15 colon 17.5% | HT29 colon 21.7% | SNB-75 CNS 68.5% | SNB-19 CNS 71% | U251 CNS 46.3% | PC-3 prostate 81.2% | SK-MEL-5 melanoma 63.4% | LOX IMVI melanoma 41.8%
active: UACC-62 melanoma -60.1% | SK-MEL-28 melanoma -33%

COC1C(O)CC(OC2CC(OC3CC(O[C@@H]4C(=O)c5c(cc6cc(OC7CC(OC8CC(O)C(O)C(C)O8)C(O)C(C)O7)c(C)c(O)c6c5O)CC4[C@H](OC)C(=O)O)OC(C)C3O)OC(C)C2O)OC1C (stereo not given in full)
inactive: HCT-15 colon 48.6% | HT29 colon 20.3% | SNB-19 CNS 21.4% | PC-3 prostate 21.8%
active: SNB-75 CNS -22.7% | U251 CNS 0.444% | SK-MEL-5 melanoma -45.9% | UACC-62 melanoma -0.0213% | LOX IMVI melanoma -12.7% | SK-MEL-28 melanoma 3.33%

O=C(/C=C/C12c3ccccc3C(c3ccccc31)C1C(=O)NC(=O)C12)c1ccc(Cl)cc1Cl (stereo not given)
inactive: HCT-15 colon 11% | SNB-75 CNS 25.1% | SNB-19 CNS 27% | PC-3 prostate 15.6% | SK-MEL-5 melanoma 36.8% | UACC-62 melanoma 12.5%
active: HT29 colon 1.07% | U251 CNS 7.87% | LOX IMVI melanoma -25.6% | SK-MEL-28 melanoma 4.9%

COc1ccc2[nH]cc(-c3nonc3-c3c[nH]c4ccc(Br)cc34)c2c1
inactive: HCT-15 colon 19.9% | SNB-75 CNS 58.6% | SNB-19 CNS 62.9% | U251 CNS 42.2% | PC-3 prostate 39.8% | SK-MEL-5 melanoma 78.1% | UACC-62 melanoma 56% | SK-MEL-28 melanoma 84.1%
active: HT29 colon 5.38% | LOX IMVI melanoma -33.4%

O=C(NCCNC(c1ccccc1)C(NCCNC(=O)c1ccccc1)c1ccccc1)c1ccccc1 (stereo not given)
inactive: HCT-15 colon 18.8% | HT29 colon 36.7% | SNB-75 CNS 117% | SNB-19 CNS 88% | U251 CNS 74.7% | PC-3 prostate 70.4% | SK-MEL-5 melanoma 95.7% | UACC-62 melanoma 85.2% | LOX IMVI melanoma 75.6% | SK-MEL-28 melanoma 103%

O=C1OCC2=C1C(c1ccccc1)c1cc3c(cc1N2CCO)OCCO3 (stereo not given)
inactive: SNB-19 CNS 12.8% | PC-3 prostate 17.3% | UACC-62 melanoma 14.5% | LOX IMVI melanoma 34.6% | SK-MEL-28 melanoma 32.6%
active: HCT-15 colon 7.18% | HT29 colon -35.9% | SNB-75 CNS -11.2% | U251 CNS 7.86% | SK-MEL-5 melanoma 4.37%

CCN(CC)CCOc1ccc(/C(=C(\C)Cc2ccc(OC)cc2)c2ccc(OC(=O)NCc3ccccc3)cc2)cc1
active: HT29 colon -34.8%
inactive: HCT-15 colon 15.1% | SNB-75 CNS 59.4% | SNB-19 CNS 66.9% | U251 CNS 32.4% | PC-3 prostate 46.2% | SK-MEL-5 melanoma 26.5% | UACC-62 melanoma 34.3% | LOX IMVI melanoma 37.2% | SK-MEL-28 melanoma 38%

O=C(Nc1cc(Cl)ccc1O)c1ccccc1Nc1ccnc(C(F)(F)F)c1
active: PC-3 prostate 7.3% | SK-MEL-5 melanoma -43.8%
inactive: HCT-15 colon 14.1% | HT29 colon 38.2% | SNB-75 CNS 55.6% | SNB-19 CNS 16.2% | U251 CNS 10.8% | UACC-62 melanoma 23.1% | LOX IMVI melanoma 18.8% | SK-MEL-28 melanoma 75%

O=c1oc2c(cnc3ccccc32)cc1-c1cccc(Cl)c1
inactive: HCT-15 colon 101% | HT29 colon 108% | SNB-75 CNS 95.6% | SNB-19 CNS 98.5% | U251 CNS 98.2% | PC-3 prostate 97.7% | SK-MEL-5 melanoma 107% | UACC-62 melanoma 96.1% | LOX IMVI melanoma 102% | SK-MEL-28 melanoma 105%

CS(=O)(=O)Nc1cc(-c2ccc3ncnc(Nc4ccc(OCc5ccccn5)c(Cl)c4)c3c2)cnc1Cl
inactive: HCT-15 colon 25.1% | SNB-19 CNS 24% | PC-3 prostate 13.4%
active: HT29 colon -5.91% | SNB-75 CNS -10.8% | U251 CNS -27.1% | SK-MEL-5 melanoma -80.8% | UACC-62 melanoma 4.79% | LOX IMVI melanoma -19.6% | SK-MEL-28 melanoma 8.34%

Ic1ccc(Nc2nc3nonc3nc2Nc2ccc(I)cc2)cc1
inactive: SNB-75 CNS 24.7% | SNB-19 CNS 22.4% | SK-MEL-28 melanoma 12.2%
active: HCT-15 colon -11.5% | HT29 colon 0.391% | U251 CNS 6.94% | PC-3 prostate 4.36% | SK-MEL-5 melanoma -81.2% | UACC-62 melanoma -28.2% | LOX IMVI melanoma -3.56%

CCCCCc1ccc(S(=O)(=O)Nc2cc(-c3csc(NC(C)=O)n3)ccc2N2CCN(C)CC2)cc1
inactive: SNB-75 CNS 37.3% | SNB-19 CNS 74.6% | U251 CNS 12.2% | PC-3 prostate 41.2% | SK-MEL-5 melanoma 30.2%
active: HCT-15 colon 4% | HT29 colon 5.9% | UACC-62 melanoma -56.2% | LOX IMVI melanoma -95.4% | SK-MEL-28 melanoma -80.2%

Cc1ccc(-c2csc(NC(=O)CSc3nc(N)cc(N)n3)n2)cc1
active: SK-MEL-5 melanoma 2.45%
inactive: HCT-15 colon 75.2% | HT29 colon 87.8% | SNB-75 CNS 81.1% | SNB-19 CNS 64.2% | U251 CNS 78.1% | PC-3 prostate 70.5% | UACC-62 melanoma 55.1% | LOX IMVI melanoma 60.2% | SK-MEL-28 melanoma 88.7%

COC(=O)[C@@]1(C)CC[C@]2(C)CC[C@]3(C)C4=CC=C5C(=CC(=O)C(O)=C5C)[C@]4(C)[C@@H](O)C[C@@]3(C)[C@@H]2C1
active: HCT-15 colon 1.43% | U251 CNS -10.1% | LOX IMVI melanoma -56.3% | SK-MEL-28 melanoma -17.8%
inactive: HT29 colon 31.1% | SNB-75 CNS 70.5% | SNB-19 CNS 22.9% | PC-3 prostate 29.1% | SK-MEL-5 melanoma 60.7% | UACC-62 melanoma 29.6%

COc1ccc2cc(C(=O)N3CCC([C@@H](C)C(=O)NCc4ccc5c(c4)OCO5)CC3)[nH]c2c1
active: SNB-75 CNS -37.6% [50 µM]
inactive: HCT-15 colon 83% [50 µM] | HT29 colon 89.6% [50 µM] | SNB-19 CNS 25.8% [50 µM] | U251 CNS 23.6% [50 µM] | PC-3 prostate 56.5% [50 µM] | SK-MEL-5 melanoma 63.6% [50 µM] | UACC-62 melanoma 43.7% [50 µM] | LOX IMVI melanoma 54.7% [50 µM] | SK-MEL-28 melanoma 77.8% [50 µM]

c1ccc(Cn2cc3c(c2-c2ccccc2)CCc2cnoc2-3)cc1
inactive: HCT-15 colon 48.6% | HT29 colon 30.1% | SNB-19 CNS 70.6% | U251 CNS 55.5% | PC-3 prostate 82.5% | SK-MEL-5 melanoma 78.8% | UACC-62 melanoma 43.1% | LOX IMVI melanoma 66.1% | SK-MEL-28 melanoma 59.5%
active: SNB-75 CNS 4.38%

Cn1cc(-c2nonc2-c2c[nH]c3ccccc23)c2cc(Br)ccc21
active: HT29 colon 8.18%
inactive: HCT-15 colon 18.5% | SNB-75 CNS 46.3% | SNB-19 CNS 49.7% | U251 CNS 29.8% | PC-3 prostate 41.7% | SK-MEL-5 melanoma 48% | UACC-62 melanoma 34.2% | LOX IMVI melanoma 19% | SK-MEL-28 melanoma 60.8%
